Source: PubChem
Rows were chosen to be rich in hits. Some 1.4% of all compounds tested hit in one or more screens of this group.
PV pol inh: inhibitors of poliovirus RNA polymerase binding and polymerization; P03300; poliovirus polymerase elongation, fluorescence polarization; stronger effect = lower value; % elongation, % (compound at 16.7 µg/mL); 0.66% of 150,000 active; AID 588519; in the data active = % elongation below about 90%
AID504770: growth inhibitors of E. coli YBA685 in a screen for V. cholerae RctB (chromosome II replication) inhibitors; E. coli YBA685 rctB-dependent plasmid, OD600 growth, 3 h; stronger effect = lower value; z-score (concentration not given with the values); 0.27% of 130,000 active; in the data active = z-score below about -2, passing the limit was not always enough
MenB inh: blocks the Mycobacterium tuberculosis MenB enzyme. P9WNP5. MenB enzyme assay, absorbance read-out. inhibition, % (no concentration beside the values). 0.43% of 100,000 active. AID 540299; in the data active = inhibition above about 21%, passing the limit was not always enough
Mtb MbtI inh: MbtI salicylate synthase inhibition; P9WFX0; purified MbtI enzyme, fluorescence intensity read-out; inhibition, % (concentration not given with the values); 0.89% of 100,000 active; AID 493033; in the data active = inhibition mostly above about 56%, no sharp cut-off; inactive = mostly below about 77%
Numbers without * were called inactive; x = not tested or not shown.

SMILES	PV pol inh	AID504770	MenB inh	Mtb MbtI inh
CN(CC(=O)O)Cc1cccnc1	99	-0.3	26*	-4
O=C1CSc2nnc(-c3ccccc3)n21	54*	0.3	9	0
Nc1ncc(N=Nc2cc(C(=O)O)ccc2Cl)s1	94	-0.35	-362	50
COc1cc(SC)ccc1C(=O)N(C)C1CCN(C)CC1	-3.0*	-0.15	-9	2
Cc1cc(C)c(C#N)c(SCSc2ccccc2)n1	104	-0.1	-10	x
CCOC(=O)c1c(NC(=O)COc2cccc(C(F)(F)F)c2)sc2c1CCCCC2	90*	x	x	x
Cc1nn(C(C)C(=O)NC(C)CCc2ccccc2)c(=O)c2cc3sccc3n12 (stereo unspecified)	102	-0.65	-17	4
O=C1C=CC(=O)C(Sc2nnnn2-c2ccccc2)=C1	99	-0.7	-3	102*
CCn1c(CCC(=O)O)nc2cc(S(N)(=O)=O)ccc21	64*	-2	-65	92
CC1(C)CC2(CCO1)OC(=O)CC2C(=O)Nc1ccc(Cl)c(Cl)c1 (stereo unspecified)	x	-0.6	x	-7
O=C1C2(CCC13COC(c1ccco1)OC3)COC(c1ccco1)OC2 (stereo unspecified)	98	-1.1	-8	-12
C=CCn1c(C)cc(C(=O)CSc2nnc3ccccn23)c1C	103	0.2	x	-2
CCOc1ccc(NC(=O)c2sc(C)c(CC(=O)Nc3ccc(Cl)cc3)c2O)cc1	103	0.45	-1	-29
COc1ccc(N2C(=O)CC(Sc3nc4ccccc4c(=O)n3CCO)C2=O)cc1 (stereo unspecified)	107	-2.1*	-15	100
CCC(CO)NS(=O)(=O)c1c(C)nc2sccn2c1=O (stereo unspecified)	106	0.85	-23	28
C#CC(=O)OCC(=O)Nc1ccc(C)c(C)c1	89*	0.4	-25	66*
O=C(NCCn1cccc1)c1cccc2ccccc12	102	-1.1	6	53*
C=CCC(O)(CC=C)C(N)C(C)C (stereo unspecified)	103	-0.5	-28	1
CCOC1C(OCC)N(S(=O)(=O)c2ccc(C)cc2)CCN1S(=O)(=O)c1ccc(C)cc1 (stereo unspecified)	100	-0.05	-26	-19
